In PubChem BioAssay (NCI) one finds growth inhibition data, which are given here for 10 compounds.

A short description of assay [1]: NCI Yeast Anticancer Drug Screen. Data for the rad50 strain (AID 155).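 Also: 0% = growth of vehicle-only cultures of the same strain.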 As to conditions: S. cerevisiae rad50 strain growth inhibition, stronger effect = higher value. Put shortly:
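Readout: growth inhibition relative to vehicle-treated cultures. Compound exposure was carried out in a genetically defined yeast strain deficient in DNA damage repair.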

Assay [2] can be described thus: NCI Yeast Anticancer Drug Screen. Data for the mec2-1 strain (AID 157). The following applies: S. cerevisiae mec2-1 strain, stronger effect = higher value. In a few lines: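 Mutant yeast (mec2-1) grown with compound; growth inhibition relative to vehicle control reported.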
A short description of assay [3]: NCI Yeast Anticancer Drug Screen. Data for the sgs1 mgt1 strain (AID 161).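 Also: 0% = growth of cultures given vehicle only.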 As to conditions: S. cerevisiae sgs1 mgt1 strain, stronger effect = higher value. In a few lines: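 Growth of a repair-deficient yeast mutant was monitored after compound treatment and expressed as inhibition relative to vehicle-treated cultures.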
Assay [4] in a line: NCI Yeast Anticancer Drug Screen. Data for the cln2 rad14 strain (AID 165).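 Also: 0% = growth equal to vehicle treated cultures.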 As to conditions: S. cerevisiae cln2 rad14 strain, stronger effect = higher value. Put shortly: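 Readout is yeast growth inhibition versus vehicle-treated controls, using a strain with cln2 and rad14 alterations exposed to compound.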
Assay [5] can be described thus: NCI Yeast Anticancer Drug Screen. Data for the bub3 strain (AID 167). As to conditions: S. cerevisiae bub3 mutant strain, stronger effect = higher value. Put shortly:
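Readout: yeast growth inhibition, expressed relative to vehicle-only wells. The test organism is a mutant strain from a panel with lesions in DNA repair or checkpoint genes.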

A short description of assay [6]: NCI Yeast Anticancer Drug Screen. Data for the mlh1 rad18 strain (AID 175). As to conditions: S. cerevisiae mlh1 rad18 strain growth inhibition, stronger effect = higher value. In a few lines:
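Genetically defined yeast (DNA repair-deficient) exposed to compounds; growth inhibition determined relative to vehicle.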

[7] abbreviates: at 5.0 µM (retest, dose inferred, filed as 0.5).
Where [8] appears, read: at 50.0 µM (retest, dose inferred, filed as 5.0).

The panel holds about 79,000 compounds, 15% with a hit somewhere; the sample as a whole holds those more often. Unmarked numbers belong to inactive results. The source made the active and inactive calls. Rule as the data show it: active = growth inhibition above about 70%; inactive = the rest.

As for `CCCCCCCN(CCCCCCC)CC(O)c1ccc2ccc3ccccc3c2c1` (stereo not given), the growth inhibition in assay [1] (setting [7]) was 19%; in assay [1] (setting [8]), 76% (active); in assay [1] (at 50.0 µM), 68.2%; in assay [2] (setting [7]), 8%; in assay [2] (setting [8]), 73% (active); in assay [2] (at 50.0 µM), 62%. The growth inhibition in assay [3] (setting [7]) is 36%; in assay [3] (setting [8]), 85% (active); in assay [3] (at 50.0 µM) it was 81.2% (active); in assay [4] (setting [7]) it was 13%; in assay [4] (setting [8]) it was 59%; in assay [4] (at 50.0 µM), 38%. Further, the growth inhibition in assay [5] (setting [7]) is 16%; in assay [5] (setting [8]), 78% (active); in assay [5] (at 50.0 µM) it was 59.4%; in assay [6] (setting [7]) it was 12%; in assay [6] (setting [8]) it was 78% (active); in assay [6] (at 50.0 µM), 79.2% (active).

For `N#Cc1snc2sc(=O)sc12`, the growth inhibition in assay [1] (setting [7]) is 99% (active); in assay [1] (setting [8]), 100% (active); in assay [1] (at 50.0 µM) it was 99.5% (active); in assay [2] (setting [7]) it was 100% (active); in assay [2] (setting [8]), 99% (active); in assay [2] (at 50.0 µM), 99.7% (active). Besides, the growth inhibition in assay [3] (setting [7]) was 100% (active); in assay [3] (setting [8]), 100% (active); in assay [3] (at 50.0 µM), 99.5% (active); in assay [4] (setting [7]) it was 99% (active); in assay [4] (setting [8]), 100% (active); in assay [4] (at 50.0 µM), 99.2% (active). For the same compound, the growth inhibition in assay [5] (setting [7]) was 100% (active); in assay [5] (setting [8]) it was 99% (active); in assay [5] (at 50.0 µM) it was 99.2% (active); in assay [6] (setting [7]), 100% (active); in assay [6] (setting [8]), 99% (active); in assay [6] (at 50.0 µM) it was 99.5% (active).

For `O=NN(CCCl)C(=O)Oc1cc(Cl)c(Cl)cc1Cl`, the growth inhibition is 71% (active) in assay [1] (setting [7]); 98% (active) in assay [1] (setting [8]); 87.8% (active) in assay [1] (at 50.0 µM); 79% (active) in assay [2] (setting [7]); 100% (active) in assay [2] (setting [8]); 92.7% (active) in assay [2] (at 50.0 µM). Further, the growth inhibition was 84% (active) in assay [3] (setting [7]); 100% (active) in assay [3] (setting [8]); 92.7% (active) in assay [3] (at 50.0 µM); 37% in assay [4] (setting [7]); 99% (active) in assay [4] (setting [8]); 90.5% (active) in assay [4] (at 50.0 µM). For the same compound, the growth inhibition in assay [5] (setting [7]) was 48%; in assay [5] (setting [8]), 100% (active); in assay [5] (at 50.0 µM) it was 92% (active); in assay [6] (setting [7]), 96% (active); in assay [6] (setting [8]) it was 99% (active); in assay [6] (at 50.0 µM), 91% (active).

Turning to `Nc1ccc(SSc2ccc(N)cc2)cc1`, the growth inhibition in assay [1] (setting [7]) is -2%; in assay [1] (setting [8]) it was 97% (active); in assay [1] (at 50.0 µM) it was 93% (active); in assay [2] (setting [7]), -3%; in assay [2] (setting [8]) it was 98% (active); in assay [2] (at 50.0 µM) it was 61.5%. Further, the growth inhibition was 2% in assay [3] (setting [7]); 97% (active) in assay [3] (setting [8]); 57.6% in assay [3] (at 50.0 µM); -7% in assay [4] (setting [7]); 72% (active) in assay [4] (setting [8]); 94.1% (active) in assay [4] (at 50.0 µM). For the same compound, the growth inhibition in assay [5] (setting [7]) was 0%; in assay [5] (setting [8]), 98% (active); in assay [5] (at 50.0 µM), 95.3% (active); in assay [6] (setting [7]) it was -1%; in assay [6] (setting [8]), 98% (active); in assay [6] (at 50.0 µM), 96.4% (active).

Turning to `COC(=O)C1CCC(c2ccccc2)CC1C(=O)OC` (stereo not given), the growth inhibition in assay [1] (setting [7]) is 2%; in assay [1] (setting [8]), 10%; in assay [1] (at 50.0 µM), 24.9%; in assay [2] (setting [7]), 0%; in assay [2] (setting [8]), 6%; in assay [2] (at 50.0 µM), 20.9%. The growth inhibition was 1% in assay [3] (setting [7]); 12% in assay [3] (setting [8]); 33% in assay [3] (at 50.0 µM); 5% in assay [4] (setting [7]); 12% in assay [4] (setting [8]); 24% in assay [4] (at 50.0 µM). In addition, the growth inhibition in assay [5] (setting [7]) was 25%; in assay [5] (setting [8]), 31%; in assay [5] (at 50.0 µM), 71.2% (active); in assay [6] (setting [7]), -3%; in assay [6] (setting [8]), 9%; in assay [6] (at 50.0 µM), 28.6%.

As to `Cc1c2ccnc(C(N)=O)c2c(C)c2c1[nH]c1ccccc12`, the growth inhibition was 9% in assay [1] (setting [7]); 90% (active) in assay [1] (setting [8]); 76.1% (active) in assay [1] (at 50.0 µM); 12% in assay [2] (setting [7]); 98% (active) in assay [2] (setting [8]); 48.1% in assay [2] (at 50.0 µM). The growth inhibition in assay [3] (setting [7]) is 7%; in assay [3] (setting [8]) it was 84% (active); in assay [3] (at 50.0 µM), 38.6%; in assay [4] (setting [7]), 11%; in assay [4] (setting [8]) it was 79% (active); in assay [4] (at 50.0 µM), 47.1%. Further, the growth inhibition in assay [5] (setting [7]) is 7%; in assay [5] (setting [8]) it was 97% (active); in assay [5] (at 50.0 µM), 56.1%; in assay [6] (setting [7]) it was 12%; in assay [6] (setting [8]), 97% (active); in assay [6] (at 50.0 µM) it was 73.9% (active).

As to `C/C(Cl)=N\OC(=O)Nc1ccc(C)cc1`, the growth inhibition in assay [1] (setting [7]) is 4%; in assay [1] (setting [8]), 99% (active); in assay [1] (at 50.0 µM), 55.6%; in assay [2] (setting [7]), -2%; in assay [2] (setting [8]) it was 99% (active); in assay [2] (at 50.0 µM), 79.5% (active). Moreover, the growth inhibition in assay [3] (setting [7]) is -26%; in assay [3] (setting [8]), 91% (active); in assay [3] (at 50.0 µM), 74.5% (active); in assay [4] (setting [7]), 4%; in assay [4] (setting [8]) it was 86% (active); in assay [4] (at 50.0 µM), 53.6%. Besides, the growth inhibition in assay [5] (setting [7]) was 11%; in assay [5] (setting [8]) it was 98% (active); in assay [5] (at 50.0 µM) it was 74% (active); in assay [6] (setting [7]) it was -3%; in assay [6] (setting [8]), 96% (active); in assay [6] (at 50.0 µM) it was 60.4%.

Consider `CCCCCCCCCCCC1C(C#N)C(=O)NC(=O)C1C#N` (stereo not given), for which the growth inhibition was 92% (active) in assay [1] (setting [7]); 92% (active) in assay [1] (setting [8]); 49.3% in assay [1] (at 50.0 µM); 90% (active) in assay [2] (setting [7]); 92% (active) in assay [2] (setting [8]); 5.4% in assay [2] (at 50.0 µM). The growth inhibition was 87% (active) in assay [3] (setting [7]); 92% (active) in assay [3] (setting [8]); 64.7% in assay [3] (at 50.0 µM); 73% (active) in assay [4] (setting [7]); 82% (active) in assay [4] (setting [8]); -8.05% in assay [4] (at 50.0 µM). Besides, the growth inhibition in assay [5] (setting [7]) is 78% (active); in assay [5] (setting [8]), 86% (active); in assay [5] (at 50.0 µM) it was -27.9%; in assay [6] (setting [7]), 87% (active); in assay [6] (setting [8]) it was 90% (active); in assay [6] (at 50.0 µM) it was 26%.

On to `O=C(CNC(=O)c1ccccc1)NNc1ccccc1`, for which the growth inhibition in assay [1] (setting [7]) was 16%; in assay [1] (setting [8]), 62%; in assay [1] (at 50.0 µM), 86.7% (active); in assay [2] (setting [7]) it was 4%; in assay [2] (setting [8]) it was 65%; in assay [2] (at 50.0 µM) it was 71.2% (active). Also, the growth inhibition is 8% in assay [3] (setting [7]); 67% in assay [3] (setting [8]); 32.8% in assay [3] (at 50.0 µM); 3% in assay [4] (setting [7]); 68% in assay [4] (setting [8]); 48.8% in assay [4] (at 50.0 µM). Moreover, the growth inhibition in assay [5] (setting [7]) is 7%; in assay [5] (setting [8]) it was 89% (active); in assay [5] (at 50.0 µM), 32.5%; in assay [6] (setting [7]), 30%; in assay [6] (setting [8]), 93% (active); in assay [6] (at 50.0 µM), 86.9% (active).

As for `CCCCN(CCCC)CCCCNc1ccc(C)c2sc3ccccc3c(=O)c12`, the growth inhibition in assay [1] (setting [7]) is 36%; in assay [1] (setting [8]), 99% (active); in assay [1] (at 50.0 µM), 98.7% (active); in assay [2] (setting [7]), 23%; in assay [2] (setting [8]), 98% (active); in assay [2] (at 50.0 µM), 99.2% (active). In addition, the growth inhibition in assay [3] (setting [7]) is 83% (active); in assay [3] (setting [8]), 98% (active); in assay [3] (at 50.0 µM) it was 98.8% (active); in assay [4] (setting [7]), 18%; in assay [4] (setting [8]), 98% (active); in assay [4] (at 50.0 µM), 98.3% (active). For the same compound, the growth inhibition in assay [5] (setting [7]) was 50%; in assay [5] (setting [8]) it was 98% (active); in assay [5] (at 50.0 µM), 98.8% (active); in assay [6] (setting [7]) it was 65%; in assay [6] (setting [8]), 98% (active); in assay [6] (at 50.0 µM), 99.2% (active).
